A selection: hits, their analogues and other compounds. The true share with any hit is near 6.7%.
Bead autofluor: counter-screen for toxin protease inhibitors: compound fluorescence | compound autofluorescence counterscreen, microsphere flow cytometry; stronger effect = higher value | fluorescence intensity (test concentration not listed) | 360,000 compounds, 3.1% hits; in the data active means fluorescence intensity above about 16000; inconclusive means no clear call, values can overlap the other calls
BoNT A protease: blocks Botulinum neurotoxin A light chain protease; multiplex microsphere protease substrate cleavage, flow cytometry; inhibition, % at 10 µM; 360,000 compounds, 0.17% hits; further: plate controls were buffer without enzyme for full effect and enzyme alone for no effect
GDH-TPI counter-1: GDH-TPI coupled enzyme inhibition counter-screen | 360,000 compounds, 1.2% hits | GDH-TPI coupled enzyme counterscreen, NADH absorbance | AID 588335 | inhibition, % at 4.8 µM; in the data active means inhibition above about 30%;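 further: 0% = DMSO wells and 100% = wells lacking the enzyme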
BoNT-F LC inh: blocks Botulinum neurotoxin F light chain protease | Multiplex microsphere protease cleavage assay, flow cytometry | AID 588497 | 360,000 compounds, 0.22% hits | inhibition, % at 10 µM; in the data active means inhibition above about 35%, passing the limit was not always enough; inconclusive means no clear call, values can overlap the other calls; further: plate controls were buffer without enzyme for full effect and enzyme alone for no effect
FBA Mtb inh: inhibitors of M. tuberculosis fructose-bisphosphate aldolase. P9WQA3. purified M. tuberculosis FBA, fluorescence read-out. inhibition, % at 1 µM. 360,000 compounds, 2.3% hits. AID 588726; in the data active means inhibition above about 27%;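 further: 0% = vehicle and 100% = reference inhibitor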
Anthrax LF prot: blocks Bacillus anthracis lethal factor protease | AID 588501 | 360,000 compounds, 0.12% hits | P15917 | inhibition, % at 10 µM | multiplex microsphere protease cleavage assay, LF; further: plate controls were buffer without enzyme for full effect and enzyme alone for no effect
Mtb FBA confirm: confirmation of M. tuberculosis fructose-bisphosphate aldolase inhibitors; 5,600 compounds, 78% hits; shares compounds with FBA Mtb inh; purified M. tuberculosis FBA, fluorescence read-out; inhibition, % at 1 µM; in the data active means inhibition above about 27%;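 further: 0% = vehicle wells and 100% = reference inhibitor wells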
GDH-TPI counter-2: inhibits GDH-TPI coupling enzymes, flagging Mtb FBA hits; shares compounds with FBA Mtb inh; 5,600 compounds, 81% hits; GDH-TPI coupled enzyme counterscreen, fluorescence; inhibition, % at 1 µM; in the data active means inhibition above about 10%
An asterisk follows results filed as active; ? = inconclusive; . = not tested or not shown; + = active, no number. Unless noted, no stated cut-off is given here; in the data, active means inhibition above about 30%; inconclusive means no clear call, values can overlap the other calls; inactive means below that.

SMILES	Bead autofluor	BoNT A protease	GDH-TPI counter-1	BoNT-F LC inh	FBA Mtb inh	Anthrax LF prot	Mtb FBA confirm	GDH-TPI counter-2
CCCC(=O)Nc1ccc(-c2nc3ncccc3o2)cc1	2943	3	30	6	87*	-15	21	17*
COc1ccc2cc3cc(C(=O)N4CCCC(C)C4)oc3nc2c1 (stereo unspecified)	5212	-1	18	-1	14	-3	.	.
CCC(CC)C(=O)Nc1nnc(-c2cccs2)s1	4867	0	12	2	36*	4	88*	75*
CCN(c1ccc(OC)cc1)S(=O)(=O)c1cc(-c2cc(C)no2)ccc1OC	5365	1	-7	5	4	-1	.	.
CN(C)CCCNc1nc(-c2ccccc2)nc2ccccc12	4113	-1	16	?	-2	2	.	.
Cc1ccc2cc3c(nc2c1)N(c1ccccc1)CC3	3285	0	6	-2	47*	-5	5	-5
O=C(NC1=NCCS1)c1cccs1	4826	-2	10	-4	7	-5	.	.
Cc1nc(-c2coc3c(CN(C)C)c(O)ccc3c2=O)cs1	5722	0	20	14	42*	-4	6	-3
NCCc1nnc(SCc2ccccc2)o1	9069	0	-9	3	3	-9	.	.
CN(C)/C=C/C(=O)c1ccc(Oc2ccccc2)cc1	2081	-2	22	-7	7	-1	.	.
Cc1ccccc1C(=O)NC1CCN(Cc2ccccc2)CC1	3083	0	0	3	0	1	.	.
Cc1[nH]c(C(=O)N/N=C/c2ccc(N(C)C)cc2)c(C)c1C(=O)N/N=C/c1ccc(N(C)C)cc1	3497	0	45*	-5	28*	-9	60*	44*
Cc1cc(OCC(=O)NCCN2CCOCC2)cc(C)c1Cl	4448	0	2	1	0	-1	.	.
CCCC(O)(c1ccc(Cl)cc1)C(CN1CCOCC1)c1ccc(Cl)cc1 (stereo unspecified)	3513	1	3	9	30*	-6	97*	70*
